According to PubChem BioAssay AID1159580 (chemical genetic matrix, 2015):
Several values for one entry are separate records, joined by “and”; a condition that tells them apart may be missing. Equal values may be shown once. Hit rate of the full screen: of about 5,500 compounds, about 2,000 (36%) were called active. Not shown: some 18% with an inconclusive outcome. No stated cut-off is given here; in the data, active means normalized growth mostly below about 0.91 (no sharp cut-off); inconclusive means no clear call, values can overlap the other calls; inactive means mostly above about 0.92. Some of the results follow.

Test: chemical genetic growth profiling, strain panel (AID 1159580);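 further: tested at 20 µM; growth read once vehicle control cultures reached saturation at 30 °C; 1 = growth at the plate median or of vehicle wells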
Conditions: S. cerevisiae deletion strains, growth OD

Measured: normalized growth

CCCCC(=O)N(Cc1ccc(-c2ccccc2-c2nn[nH]n2)cc1)[C@H](C(=O)O)C(C)C
inactive: locus YAL013W, strain DEP1, stronger effect = lower value 0.992 | locus YAL021C, strain ccr4, stronger effect = lower value 0.974 | locus YAL026C, strain drs2, stronger effect = lower value 0.982 | locus YAL030W, strain snc1, stronger effect = lower value 0.993 | locus YBL061C, strain skt5, stronger effect = lower value 0.994 | locus YBR009C, strain hhf1, stronger effect = lower value 0.986 | locus YBR021W, strain FUR4, stronger effect = lower value 0.993 | locus YBR023C, strain chs3, stronger effect = lower value 1 | locus YBR171W, strain sec66, stronger effect = lower value 0.986 | locus YBR229C, strain ROT2, stronger effect = lower value 1 | locus YBR231C, strain swc5, stronger effect = lower value 1.01 | locus YBR279W, strain paf1, stronger effect = lower value 1 | locus YCL011C, strain gbp2, stronger effect = lower value 0.981 | locus YCL016C, strain dcc1, stronger effect = lower value 0.98 | locus YCL029C, strain bik1, stronger effect = lower value 0.962 | locus YCL061C, strain MRC1, stronger effect = lower value 0.971 | locus YCL069W, strain vba3, stronger effect = lower value 0.99 | locus YCR088W, strain abp1, stronger effect = lower value 0.99 | locus YDL005C, strain med2, stronger effect = lower value 1 | locus YDL035C, strain GPR1, stronger effect = lower value 0.987 | locus YDL040C, strain nat1, stronger effect = lower value 0.992 | locus YDL074C, strain BRE1, stronger effect = lower value 1 | locus YDL101C, strain DUN1, stronger effect = lower value 0.988 | locus YDL134C, strain PPH21, stronger effect = lower value 1.01 | locus YDL185W, strain tfp1, stronger effect = lower value 0.932 | locus YDL192W, strain arf1, stronger effect = lower value 0.972 | locus YDR001C, strain nth1, stronger effect = lower value 0.974 | locus YDR069C, strain doa4, stronger effect = lower value 0.993 | locus YDR101C, strain arx1, stronger effect = lower value 0.995 | locus YDR137W, strain rgp1, stronger effect = lower value 0.969 | locus YDR150W, strain NUM1, stronger effect = lower value 0.972 | locus YDR159W, strain sac3, stronger effect = lower value 0.946 | locus YDR162C, strain NBP2, stronger effect = lower value 0.982 | locus YDR195W, strain ref2 1 | locus YDR297W, strain sur2, stronger effect = lower value 0.994 | locus YDR318W, strain mcm21, stronger effect = lower value 0.979 | locus YDR334W, strain swr1, stronger effect = lower value 0.987 | locus YDR335W, strain msn5, stronger effect = lower value 0.994 | locus YDR388W, stronger effect = lower value 0.989 | locus YDR392W, strain spt3, stronger effect = lower value 0.979 | locus YDR502C, strain sam2, stronger effect = lower value 0.98 | locus YEL003W, strain gim4, stronger effect = lower value 0.968 | locus YEL037C, strain rad23, stronger effect = lower value 0.987 | locus YEL061C, strain CIN8 (second series), stronger effect = lower value 0.976 | locus YEL061C, strain CIN8, stronger effect = lower value 0.985 | locus YER015W, strain faa2, stronger effect = lower value 1.01 | locus YER016W, strain bim1, stronger effect = lower value 0.999 | locus YER110C, stronger effect = lower value 0.973 | locus YER111C, strain swi4, stronger effect = lower value 0.986 | locus YER155C, strain BEM2 (second series), stronger effect = lower value 1.03 | locus YER155C, strain BEM2, stronger effect = lower value 0.994 | locus YER167W, strain BCK2, stronger effect = lower value 0.954 | locus YFR010W, strain ubp6, stronger effect = lower value 0.995 | locus YGL078C, strain dbp3, stronger effect = lower value 0.97 | locus YGL086W, strain mad1, stronger effect = lower value 0.971 | locus YGL167C, strain pmr1, stronger effect = lower value 0.999 | locus YGL173C, strain kem1, stronger effect = lower value 1 | locus YGL227W, strain vid30, stronger effect = lower value 0.985 | locus YGL240W, strain doc1, stronger effect = lower value 1.01 | locus YGL248W, strain PDE1, stronger effect = lower value 0.991 | locus YGL253W, strain hxk2, stronger effect = lower value 0.986 | locus YGR078C, strain PAC10, stronger effect = lower value 0.988 | locus YGR135W, strain pre9, stronger effect = lower value 0.982 | locus YGR229C, strain SMI1, stronger effect = lower value 0.969 | locus YGR252W, strain gcn5, stronger effect = lower value 1.1 | locus YHR013C, strain ard1, stronger effect = lower value 1 | locus YHR027C, strain rpn1, stronger effect = lower value 0.994 | locus YHR030C, strain SLT2, stronger effect = lower value 0.984 and 0.959 | locus YHR079C, strain IRE1 (second series), stronger effect = lower value 0.978 | locus YHR079C, strain IRE1, stronger effect = lower value 0.955 | locus YHR094C, strain hxt1, stronger effect = lower value 0.972 | locus YHR129C, strain ARP1, stronger effect = lower value 0.999 | locus YHR142W, strain chs7, stronger effect = lower value 0.96 | locus YHR200W, strain rpn10, stronger effect = lower value 0.974 | locus YIL066C, strain RNR3, stronger effect = lower value 0.991 | locus YIL073C, strain SPO22, stronger effect = lower value 0.887 | locus YIL125W, strain kgd1, stronger effect = lower value 0.954 | locus YIR030C, strain dcg1, stronger effect = lower value 0.991 | locus YJL092W, strain hpr5, stronger effect = lower value 0.986 | locus YJL095W, strain BCK1 (second series), stronger effect = lower value 0.996 | locus YJL095W, strain BCK1, stronger effect = lower value 0.992 and 0.987 | locus YJL115W, strain asf1, stronger effect = lower value 0.971 | locus YJL129C, strain trk1, stronger effect = lower value 1.01 | locus YJL134W, strain LCB3, stronger effect = lower value 0.992 | locus YJL154C, strain vps35, stronger effect = lower value 0.986 | locus YJL164C, strain tpk1, stronger effect = lower value 0.988 | locus YJL166W, strain qcr8, stronger effect = lower value 0.999 | locus YJL168C, strain set2, stronger effect = lower value 0.984 | locus YJL187C, strain SWE1 (second series), stronger effect = lower value 0.983 | locus YJL187C, strain SWE1, stronger effect = lower value 0.99 | locus YJR043C, strain POL32, stronger effect = lower value 0.979
